In all, about 33,000 sequences were measured (“E-score (-0.5 to 0.5)”: median about -0.036, highest 2% from about 0.37 on). This excerpt belongs to a sample that is enriched for the highest values.
The sequences below were run against T1, Yer064c (UniProt P40041) (assay: PBM E-score (8-mer binding enrichment) (E-score (-0.5 to 0.5)); higher = stronger / more preferred TF binding). Details: protein concentration: 200 nM; construct: GST-full length.
T1 sequence: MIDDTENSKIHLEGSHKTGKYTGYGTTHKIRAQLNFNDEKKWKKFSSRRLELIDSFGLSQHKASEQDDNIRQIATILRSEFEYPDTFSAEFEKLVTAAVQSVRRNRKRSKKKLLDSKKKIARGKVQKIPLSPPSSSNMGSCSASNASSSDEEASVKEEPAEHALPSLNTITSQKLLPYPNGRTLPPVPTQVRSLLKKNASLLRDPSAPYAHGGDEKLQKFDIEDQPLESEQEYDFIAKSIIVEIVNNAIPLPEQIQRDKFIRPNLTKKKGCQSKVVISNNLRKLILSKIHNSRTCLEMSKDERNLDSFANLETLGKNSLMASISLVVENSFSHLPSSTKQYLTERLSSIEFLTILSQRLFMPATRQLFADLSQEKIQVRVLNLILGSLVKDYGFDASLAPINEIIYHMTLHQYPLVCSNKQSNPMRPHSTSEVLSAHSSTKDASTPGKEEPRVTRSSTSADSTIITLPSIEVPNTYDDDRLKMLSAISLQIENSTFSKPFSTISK
How it was run: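 E-scores (a modified Wilcoxon-Mann-Whitney statistic) were assigned by the Universal PBM Analysis Suite to every ungapped eight-base word pooled with its reverse complement. The input came from universal all-10-mer Agilent arrays made double-stranded by primer extension and probed with GST-tagged yeast transcription factors at about 100-200 nM. Fluorescent anti-GST detected bound protein, and masliner normalised the scans.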

| Sequence | PBM E-score |
| --- | --- |
| AATAATCG | 0.104 |
| AACTCTGC | 0.0728 |
| AACTGACT | 0.404 |
| CAAAGTCC | -0.222 |
| CCTGAGGC | -0.16 |
| GATTCACA | 0.375 |
| GGTCATAA | 0.081 |
| CCAGAGGA | 0.00907 |
| GACTCAGA | 0.458 |
| CAACCTGC | -0.127 |
| CATCAGCA | -0.143 |
| TAGTCGAA | 0.243 |
| CTGGACAG | 0.0136 |
| CTTCATAC | -0.00264 |
| CATAGTCC | 0.304 |
| AAGTGACT | 0.453 |
| AGTCAGTA | 0.42 |
| AGGGCGAC | -0.0248 |
| GGTGAAAA | -0.106 |
| GATAATCC | -0.0741 |
| CGTCGTAG | 0.0225 |
| CCAGGATC | -0.0208 |
| CTCTTTGC | -0.0733 |
| AAAGAGTA | 0.0885 |

| Sequence | PBM E-score |
| --- | --- |
| AATTCACC | -0.0422 |
| ATGTAGCA | -0.146 |
| AGCCATGA | 0.282 |
| AGTAAACC | -0.0239 |
| AGAAGAAC | -0.146 |
| AAGCTTGG | -0.0782 |
| CTTTGTAA | 0.173 |
| CGTCGTGA | 0.0738 |
| ATAGTCGG | 0.256 |
| ATACTCAC | 0.312 |
| AATGGAGA | -0.0502 |
| AGCAGGTA | -0.131 |
| CACCTACG | 0.0159 |
| AGTCAGAG | 0.428 |
| GAGAGTCA | 0.481 |
| CTGCATCA | -0.0294 |
| AATCAACT | 0.314 |
| ACGGCCAG | -0.206 |
| ACTCACCG | 0.384 |
| CCCCCCAA | -0.315 |
| AATCTTCG | 0.25 |
| CATAATCG | 0.109 |
| CTCATGAA | 0.202 |
| CCCCTACC | -0.124 |

| Sequence | PBM E-score |
| --- | --- |
| CGGTCACA | -0.132 |
| AATGCACA | -0.0113 |
| ATTTGGCG | -0.116 |
| CGTAATTA | -0.00543 |
| CTGATTAC | 0.375 |
| ACTCAGGG | 0.311 |
| AGTCATTA | 0.487 |
| GTTCCAAA | -0.00663 |
| AATGCCCT | -0.232 |
| ATCCACTC | -0.0532 |
| AGTCGATG | 0.249 |
| GGAATTCA | -0.0346 |
| GACGAGTC | 0.408 |
| AGTCTTAC | 0.415 |
| CCTGAGGA | 0.00765 |
| AGGATAGG | -0.0969 |
| CACTCCCC | -0.147 |
| AGATCTCA | 0.0373 |
| ATCCCACG | 0.07 |
| ACCAAAAA | 0.186 |
| AGTGACGA | 0.218 |
| GACTCCGA | 0.417 |
| AAAACCCT | -0.047 |
| CCTCTGTA | -0.108 |

| Sequence | PBM E-score |
| --- | --- |
| GCTCTCCA | -0.226 |
| CGTCGCAG | -0.031 |
| CTGTAAGC | -0.0285 |
| CTGACTTA | 0.407 |
| CATTCACA | -0.00304 |
| CGAGTCAG | 0.46 |
| CGACTACC | 0.383 |
| AATCACCT | 0.438 |
| AACTCCCC | 0.0421 |
| ACGACTGG | 0.148 |
| ATTAATCG | 0.269 |
| CCACGTAA | -0.177 |
| GCACTGGC | -0.194 |
| CATCATGA | 0.294 |
| ACTCTTAG | 0.198 |
| AGATGTCG | -0.0862 |
| AACTACTC | 0.199 |
| TATACTCA | 0.317 |
| AGCAGTCC | -0.0176 |
| TAGAGTCA | 0.469 |
| CACTTTAC | 0.0259 |
| CGTCATCA | -0.004 |
| ACTCTCAT | 0.112 |

Source: the supplement of paper PMC3334620
